# Activity calls are given as the source filed them.
# How the values were obtained:
# [1] = E. coli DRC41 culture turbidity changes, primary screen, E. coli filamentation inducer project, strain DRC41, OD650, 48 h (AID 1152);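 also: E. coli MC1000 strain DRC41 lacking acrAB efflux pump and sulA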; settings: E. coli DRC41 (acrAB sulA), higher = more signal, called active from +8 up or from −8 down
# [2] = small-molecule binders of probe aLefty1, primary screen, biochemical, small-molecule microarray, 635/667 nm fluorescence (AID 1153); settings: higher = more signal;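 also: score merges spot fluorescence with signal-to-noise ratio from the scanned slide images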
# [3] = PSAC antagonists in infected red cells, primary screen, cell-based, P. falciparum Indochina, OD700, 1 h (AID 1154); settings: P. falciparum Indochina infected RBC osmotic lysis, higher = more signal, called active from +8 up or from −8 down
# [4] = PSAC antagonists in infected red cells, primary screen, cell-based, P. falciparum Indochina, OD700, 2 h (AID 1155);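 also: lysis reports solute entry through the parasite surface anion channel PSAC; channel blockers reduce lysis of infected cells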; settings: P. falciparum Indochina infected erythrocytes, osmotic lysis OD700; higher = more signal, called active from +8 up or from −8 down
# [5] = osmotic lysis modulators in infected erythrocytes, primary screen, PSAC antagonist project, cell-based, P. falciparum Indochina, OD700, 3 h (AID 1156); settings: higher = more signal, called active from +8 up or from −8 down
# [6] = PSAC antagonists in infected red cells, primary screen, cell-based, P. falciparum Indochina, OD700, 18 h (AID 1157); settings: P. falciparum Indochina infected erythrocytes, osmotic lysis OD700, 18 h; higher = more signal, called active from +8 up or from −8 down
# [7] = modulators of S6 phosphorylation in cells, primary screen, cell-based, A549, cytoblot, luminescence, serum-stimulated (AID 1158); settings: A549 phospho-S6 cytoblot, 5 h, higher = more signal;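 also: serum-stimulated A549 lung adenocarcinoma cells; signal is phosphorylated S6 detected by cytoblot immunostaining with HRP secondary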
# [8] = biological target: NADPH oxidase 2 (Homo sapiens) (UniProt P04839); test: NOX2-dependent H2O2 signal modulators, primary screen, NOX inhibitor project, cell-based, HEK293-NOX2, PMA-stimulated, Amplex Red fluorescence (AID 1159); settings: 45 min, higher = more signal, called active from +8 up or from −8 down; also: test concentration not given here
# Sequence of NADPH oxidase 2 (Homo sapiens) (P04839 whole entry, looked up): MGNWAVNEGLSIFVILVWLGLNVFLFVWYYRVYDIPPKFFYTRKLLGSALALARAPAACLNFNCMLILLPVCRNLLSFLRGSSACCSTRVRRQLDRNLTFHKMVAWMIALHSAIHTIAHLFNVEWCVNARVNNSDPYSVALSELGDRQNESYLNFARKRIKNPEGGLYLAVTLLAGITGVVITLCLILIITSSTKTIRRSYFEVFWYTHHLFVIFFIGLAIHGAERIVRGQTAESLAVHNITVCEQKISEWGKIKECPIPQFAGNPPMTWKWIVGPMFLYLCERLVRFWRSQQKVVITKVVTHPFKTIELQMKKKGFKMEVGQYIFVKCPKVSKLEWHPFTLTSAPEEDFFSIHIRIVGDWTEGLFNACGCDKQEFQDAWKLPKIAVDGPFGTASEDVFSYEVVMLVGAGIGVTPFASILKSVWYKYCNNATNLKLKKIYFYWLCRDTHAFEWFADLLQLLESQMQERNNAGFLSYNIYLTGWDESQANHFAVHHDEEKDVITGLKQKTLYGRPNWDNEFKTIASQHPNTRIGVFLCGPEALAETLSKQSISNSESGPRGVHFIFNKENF
# [9] = biological target: NADPH oxidase 4 (Homo sapiens) (UniProt Q9NPH5); test: NOX4-dependent H2O2 signal modulators, primary screen, NOX inhibitor project, cell-based, HEK293-NOX4, tetracycline-induced, Amplex Red fluorescence (AID 1160); settings: 45 min, higher = more signal, called active from +8 up or from −8 down
# Sequence of NADPH oxidase 4 (Homo sapiens) (Q9NPH5 whole entry, looked up): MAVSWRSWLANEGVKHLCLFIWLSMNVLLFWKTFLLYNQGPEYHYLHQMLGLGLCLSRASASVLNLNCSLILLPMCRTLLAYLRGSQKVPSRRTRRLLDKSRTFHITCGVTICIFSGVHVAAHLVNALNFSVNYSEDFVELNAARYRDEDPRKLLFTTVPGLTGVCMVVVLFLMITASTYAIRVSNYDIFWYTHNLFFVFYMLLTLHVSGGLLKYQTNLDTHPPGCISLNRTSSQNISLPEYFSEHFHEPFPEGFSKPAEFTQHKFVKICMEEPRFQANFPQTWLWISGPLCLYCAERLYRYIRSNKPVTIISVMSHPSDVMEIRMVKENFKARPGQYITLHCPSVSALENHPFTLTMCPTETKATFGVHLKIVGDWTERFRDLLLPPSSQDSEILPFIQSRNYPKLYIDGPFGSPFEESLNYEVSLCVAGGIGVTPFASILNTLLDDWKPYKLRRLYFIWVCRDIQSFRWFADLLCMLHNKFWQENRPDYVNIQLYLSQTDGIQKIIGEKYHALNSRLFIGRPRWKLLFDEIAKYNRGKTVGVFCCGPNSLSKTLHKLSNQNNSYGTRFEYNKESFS
# [10] = biological target: NADPH oxidase 5 (Homo sapiens) (UniProt Q96PH1); test: NOX5-dependent H2O2 signal modulators, primary screen, NOX inhibitor project, cell-based, HEK293-NOX5, Amplex Red fluorescence (AID 1161); settings: HEK293-NOX5, ionomycin, 45 min, higher = more signal
# Sequence of NADPH oxidase 5 (Homo sapiens) (Q96PH1 whole entry, looked up): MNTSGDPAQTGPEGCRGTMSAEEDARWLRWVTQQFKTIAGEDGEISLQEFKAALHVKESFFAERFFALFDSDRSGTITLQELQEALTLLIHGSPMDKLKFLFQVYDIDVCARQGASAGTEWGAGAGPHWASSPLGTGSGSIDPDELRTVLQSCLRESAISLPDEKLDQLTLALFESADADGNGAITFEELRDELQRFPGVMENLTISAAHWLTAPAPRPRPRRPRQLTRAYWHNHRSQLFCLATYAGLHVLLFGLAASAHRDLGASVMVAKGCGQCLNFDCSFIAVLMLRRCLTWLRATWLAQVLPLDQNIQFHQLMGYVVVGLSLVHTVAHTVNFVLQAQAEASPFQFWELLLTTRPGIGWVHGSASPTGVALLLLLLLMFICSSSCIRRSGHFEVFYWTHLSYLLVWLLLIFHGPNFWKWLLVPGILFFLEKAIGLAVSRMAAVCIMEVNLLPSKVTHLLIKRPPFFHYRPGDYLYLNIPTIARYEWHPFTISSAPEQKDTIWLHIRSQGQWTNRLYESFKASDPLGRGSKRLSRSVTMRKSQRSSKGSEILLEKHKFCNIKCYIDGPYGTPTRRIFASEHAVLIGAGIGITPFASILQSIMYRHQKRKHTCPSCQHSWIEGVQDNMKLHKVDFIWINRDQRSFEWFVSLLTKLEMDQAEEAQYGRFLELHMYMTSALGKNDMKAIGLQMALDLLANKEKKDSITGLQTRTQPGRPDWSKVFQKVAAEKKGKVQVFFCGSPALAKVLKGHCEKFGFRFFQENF
# [11] = A549 cell viability effects, profiling panel, calcein-AM fluorescence, 48 h, basal (AID 1162); settings: higher = more signal; also: test concentration not given here
# [12] = adipocyte viability effects, profiling panel, cell-based, 3T3-L1 adipocytes, calcein-AM fluorescence, 48 h, basal (AID 1163); settings: 3T3-L1 adipocytes viability, higher = more signal; also: test concentration not given here
# [13] = HepG2 cell viability effects, profiling panel, calcein-AM fluorescence, 48 h, basal (AID 1164); settings: higher = more signal; also: test concentration not given here
# [14] = MM1S cell viability effects, profiling panel, calcein-AM fluorescence, 48 h, basal (AID 1165); settings: higher = more signal;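 also: viability of MM1S multiple myeloma cells under basal unstimulated conditions; test concentration not given here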
# [15] = basal RPMI8226 viability, no added stimulus, profiling panel, cell-based, calcein-AM fluorescence, 48 h, PK04 Diversity Set (AID 1166); settings: RPMI8226 myeloma viability, higher = more signal;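 also: cells grown under basal conditions without added stimulus; test concentration not given here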
# [16] = basal HepG2 mitochondrial membrane potential changes, profiling panel, cell-based, JC-1 fluorescence, 24 h, 100 nL compound (AID 1167); settings: higher = more signal; also: test concentration not given here
# [17] = basal 3T3-L1 adipocyte mitochondrial potential changes, profiling panel, cell-based, JC-1 fluorescence, 3T3-L1 adipocytes, 24 h, 100 nL compound (AID 1168); settings: JC-1 mitochondrial fluorescence, higher = more signal, called active from +8 up or from −8 down; also: test concentration not given here
# [18] = basal RPMI8226 mitochondrial membrane potential changes, profiling panel, cell-based, JC-1 fluorescence, 24 h, 100 nL compound (AID 1169); settings: RPMI8226 myeloma, JC-1 mitochondrial potential fluorescence, higher = more signal; also: test concentration not given here
# [19] = basal MM1S mitochondrial membrane potential changes, profiling panel, cell-based, JC-1 fluorescence, 24 h, 100 nL compound (AID 1170); settings: higher = more signal; also: test concentration not given here
# [20] = A549 lung cancer cell viability effects, profiling panel, resazurin fluorescence, 24 h, PK04 Diversity Set (AID 1171); settings: higher = more signal, called active from +8 up or from −8 down; also: test concentration not given here
SMILES,z-score [1],composite z-score [2],z-score [3],z-score [4],z-score [5],z-score [6],z-score [7],z-score [8],z-score [9],z-score [10],z-score [11],z-score [12],z-score [13],z-score [14],z-score [15],z-score [16],z-score [17],z-score [18],z-score [19],z-score [20]
C[N+](C)(C)CCCCCCNC(=O)[C@H]1C[C@H]2C(=O)NCC(=O)N2[C@H]1c1cccc(OCCO)c1,-0.191 (inactive),-0.259,2.76 (inactive),0.462 (inactive),-1.36 (inactive),0.179 (inactive),0.142,0.752 (inactive),1.12 (inactive),1.24,-0.292,-0.207,-0.528,0.112,0.579,-1.52,-0.529 (inactive),0.0573,0.127,0.749 (inactive)
C=C(/C(=C/C[C@H](OC(=O)c1ccncc1)c1ccccc1OCCO)c1cc(C(=O)OC)ccc1OC)C(C)C,-0.458 (inactive),0.428,14.9 (active),2.53 (inactive),2.19 (inactive),1.02 (inactive),0.222,1.22 (inactive),-0.614 (inactive),-1.29,0.0292,0.322,-0.275,-1.85,-0.122,0.589,-0.617 (inactive),-0.429,0.00378,1.47 (inactive)
CCC[C@@H]1C=C(C(=O)OCC)[C@H](c2ccccc2)N1S(=O)(=O)c1ccc(C)cc1,-0.843 (inactive),0.316,-0.0086 (inactive),0.979 (inactive),-0.628 (inactive),0.0962 (inactive),-0.788,-0.671 (inactive),-0.646 (inactive),-0.135,-1.78,-0.937,-2.37,-1.19,-2.96,3.86,0.437 (inactive),-0.756,-0.65,1.8 (inactive)
CCCCN1CC=CC23O[C@@H]4C=CCOC(=O)[C@@H]4[C@H]2C(=O)N(C(CO)C(C)C)[C@@H]3C1=O (stereo not given in full),-0.62 (inactive),-0.0697,1.16 (inactive),0.574 (inactive),1.06 (inactive),0.407 (inactive),-0.272,0.835 (inactive),0.17 (inactive),1.88,-0.503,-1.13,-0.803,0.543,-0.42,-0.528,-0.713 (inactive),0.184,-0.071,-0.519 (inactive)
CCCC[C@H]1OB(O)C[C@H]2C1=C(C)C[C@H]1C(=O)C=CC(=O)[C@H]12,-0.202 (inactive),-0.06,1.7 (inactive),0.183 (inactive),0.816 (inactive),0.182 (inactive),-0.0244,-1.12 (inactive),-1.25 (inactive),-1.18,-0.252,-1.14,-0.799,-3.35,-3.16,-3.39,-1.24 (inactive),-0.937,-2.13,-0.443 (inactive)
COCCOC(=O)N1C(=O)[C@@]2(c3cc(C#Cc4ccc(OC)cc4)ccc31)[C@H](C(=O)Nc1nc3ccccc3s1)[C@H]1C(=O)O[C@H](c3ccccc3)[C@H](c3ccccc3)N1[C@@H]2c1ccccc1OCCO,2.47 (inactive),-0.295,8.82 (active),0.873 (inactive),0.953 (inactive),0.514 (inactive),0.486,1.13 (inactive),0.337 (inactive),1.45,-0.49,1.31,0.195,-1.35,-0.213,-2.46,3.66 (inactive),-0.678,-0.881,0.027 (inactive)
CC(C)C[C@@H]1NC(=O)[C@H]2C[C@@H](C(=O)NCCCCCNC(=O)CS)[C@@H](c3ccc(O)cc3)N2C1=O,0.213 (inactive),-0.549,3.25 (inactive),0.945 (inactive),0.256 (inactive),0.277 (inactive),-0.277,1 (inactive),-0.828 (inactive),0.918,-0.286,0.709,-0.724,-1.04,-1.36,-0.686,-0.372 (inactive),-0.113,-0.611,-0.858 (inactive)
CCCCC(O)C1C=CC2C(=O)NC(=O)C2N1Nc1ccc(Cl)cc1Cl (stereo not given),-1.73 (inactive),0.396,2.42 (inactive),1.53 (inactive),0.39 (inactive),0.998 (inactive),-0.787,-0.461 (inactive),-5.64 (inactive),-3.41,-1.99,0.266,-2.39,-1.55,-2.27,-2.38,-0.831 (inactive),-0.64,0.724,-1.99 (inactive)
C=CCOC(=O)[C@H]1[C@@H]2C(=O)O[C@@H](c3ccccc3)[C@@H](c3ccccc3)N2[C@@H](c2ccc(OCCOC(=O)[C@H]3C[C@H]4C(=O)NCC(=O)N4[C@H]3c3ccc(O)cc3)cc2)[C@]12C(=O)Nc1ccc(I)cc12,0.345 (inactive),0.0359,2.6 (inactive),2.66 (inactive),1.02 (inactive),1.33 (inactive),0.839,1.54 (inactive),1.5 (inactive),1.22,-0.362,0.34,1.78,0.782,0.483,-1.63,0.266 (inactive),-0.398,-1.43,0.144 (inactive)
NC(=O)NCC#Cc1ccc2c(c1)[C@]1(C(=O)N2)[C@H](C(=O)N2CCCCCCC2)[C@H]2C(=O)O[C@H](c3ccccc3)[C@H](c3ccccc3)N2[C@@H]1c1ccc(O)cc1,-0.504 (inactive),2.3,-0.268 (inactive),-0.0915 (inactive),-0.117 (inactive),-0.0064 (inactive),-0.602,1.67 (inactive),0.541 (inactive),1.15,-0.491,-0.542,-0.0358,-0.499,-0.193,-1.98,-0.35 (inactive),-0.981,0.0512,-0.0116 (inactive)
COc1ccc([Si](C)(C)[C@H]2[C@H](CCO)O[C@@]3(C(=O)N(Cc4ccc(N5CCOC5=O)cc4)c4ccccc43)[C@@H]2C)cc1,0.257 (inactive),0.203,34.9 (active),32.8 (active),1.63 (inactive),6.38 (inactive),0.419,-0.372 (inactive),1.75 (inactive),0.908,-0.108,0.684,-0.591,-2.54,-3.98,0.137,1.82 (inactive),-0.992,-1.49,-1.54 (inactive)
COC(=O)[C@H](Cc1ccc(O)cc1)N1CC2=CCCC=C[C@@H]2[C@H]1[C@H](O)Cc1ccccc1,1.42 (inactive),-0.149,3.23 (inactive),-1.53 (inactive),-0.241 (inactive),-2.05 (inactive),0.814,0.63 (inactive),-3.8 (inactive),-2.8,0.852,0.308,-0.231,-3.12,-0.833,-1.68,-0.501 (inactive),-0.521,-1.58,0.481 (inactive)
CCOC(=O)C[C@H]1[C@H](OC(=O)Cc2ccc3c(c2)OCO3)[C@@H](NC(=O)c2ccccc2)c2cc(OCCCO)ccc2N1C(=O)Cc1ccc(OC)cc1,1.57 (inactive),-0.31,9.58 (active),0.828 (inactive),-0.288 (inactive),-0.129 (inactive),2.91,-0.986 (inactive),0.205 (inactive),-1.1,3.09,1.19,1.01,0.856,0.434,1.53,-0.947 (inactive),0.133,-0.851,0.0119 (inactive)
COC(=O)[C@@]1(Cc2ccc(F)cc2)[C@H]2c3cc(C(=O)N(C)C)n(CCO)c3C[C@H]2CN1C(=O)c1ccccc1,-0.285 (inactive),0.0774,0.0154 (inactive),-0.687 (inactive),-1.25 (inactive),-1.27 (inactive),1.8,0.254 (inactive),1.68 (inactive),-2.18,-0.371,-0.173,0.318,0.563,0.382,-2.03,-0.453 (inactive),0.161,0.243,-1.59 (inactive)
C=CCC(OC(C)=O)[C@@H]1[C@@H](N(Cc2ccc(-c3cccc(C(F)(F)F)c3)o2)C(=O)Cc2ccc(F)cc2)c2cc(OCCCO)ccc2N1C(=O)c1ccc2ccccc2c1 (stereo not given in full),-0.353 (inactive),0.0732,0.05 (inactive),-0.213 (inactive),0.337 (inactive),0.161 (inactive),0.531,-2.05 (inactive),0.631 (inactive),0.0399,-0.292,0.499,0.966,0.353,0.366,2.03,0.294 (inactive),-0.793,0.251,0.116 (inactive)
COC(=O)[C@@]1(Cc2ccccc2)[C@@H]2[C@@H](CC(=O)[C@H]2CC(=O)C(=O)N(C)C)CN1C(=O)c1ccccc1,-0.655 (inactive),0.0811,2.19 (inactive),0.543 (inactive),0.0132 (inactive),0.738 (inactive),-0.268,0.984 (inactive),0.766 (inactive),-0.461,0.258,-0.103,0.0925,-0.822,0.397,1.23,-0.239 (inactive),0.209,-1.31,-0.658 (inactive)
COCCOC(=O)N1C(=O)[C@@]2(c3cc(C#CCC(C(=O)OC)C(=O)OC)ccc31)[C@H](C(=O)N1CCCCCCC1)[C@H]1C(=O)O[C@H](c3ccccc3)[C@H](c3ccccc3)N1[C@@H]2c1ccccc1OCCO,0.822 (inactive),2.72,2.04 (inactive),-0.228 (inactive),0.489 (inactive),-1.21 (inactive),2.14,-0.817 (inactive),-0.194 (inactive),-1.87,-0.143,1.83,0.0429,-0.284,-1.56,-0.747,2.14 (inactive),-0.124,-0.892,0.822 (inactive)

# — PubChem BioAssay
